Bioassay records (PubChem BioAssay)
MOR-DOR ag-1 – OPRM1-OPRD1 heterodimerization agonism | cells, luminescence | activation, % at 9.3 µM | 0.3% of 340,000 active | AID 504326; in the data active = activation above about 18%
Target sequence (P35372 whole entry, looked up): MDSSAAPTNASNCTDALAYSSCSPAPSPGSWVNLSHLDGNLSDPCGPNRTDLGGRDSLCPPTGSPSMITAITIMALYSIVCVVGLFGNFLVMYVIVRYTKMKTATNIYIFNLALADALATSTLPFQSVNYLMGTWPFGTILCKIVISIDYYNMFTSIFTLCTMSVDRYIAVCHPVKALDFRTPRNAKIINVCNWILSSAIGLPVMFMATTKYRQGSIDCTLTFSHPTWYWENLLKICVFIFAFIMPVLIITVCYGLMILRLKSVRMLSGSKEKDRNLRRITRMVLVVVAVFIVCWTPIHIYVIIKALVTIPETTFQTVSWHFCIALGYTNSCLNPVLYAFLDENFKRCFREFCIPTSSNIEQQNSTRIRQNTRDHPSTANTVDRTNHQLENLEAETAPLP
Target sequence (P41143 whole entry, looked up): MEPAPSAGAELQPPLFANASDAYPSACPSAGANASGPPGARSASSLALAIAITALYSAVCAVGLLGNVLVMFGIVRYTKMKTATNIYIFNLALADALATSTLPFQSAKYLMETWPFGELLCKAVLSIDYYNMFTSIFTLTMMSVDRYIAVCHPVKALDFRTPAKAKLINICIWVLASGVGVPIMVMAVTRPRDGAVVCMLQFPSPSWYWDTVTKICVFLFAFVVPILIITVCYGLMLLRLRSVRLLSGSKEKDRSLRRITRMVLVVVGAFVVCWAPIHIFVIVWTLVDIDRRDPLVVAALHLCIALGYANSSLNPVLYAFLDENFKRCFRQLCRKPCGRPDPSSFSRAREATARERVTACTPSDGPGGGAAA
MOR-DOR inv ag-1 – mu-delta opioid heterodimer inverse agonism. P35372+P41143. cell-based MOR-DOR heterodimer luminescence. inhibition, % at 9.3 µM. 0.21% of 340,000 active; in the data active = inhibition above about 22%, passing the limit was not always enough
HTR5A inv ctr – inverse agonist of human HTR5A in OPRM1-OPRD1 counter-screen | P47898 | HTR5A cell line, luminescence, inverse agonism | inhibition, % at 9.3 µM | 0.083% of 340,000 active | AID 504634; in the data active = inhibition mostly above about 23%, no sharp cut-off; inactive = mostly below about 18%
HTR5A ag – activates human HTR5A in OPRM1-OPRD1 agonist counter-screen. 0.61% of 340,000 active. activation, % at 9.3 µM. P47898. HTR5A agonist assay, luminescence, cell-based. AID 504692; in the data active = activation mostly above about 9.5%, no sharp cut-off; inactive = mostly below about 7.6%
MOR-DOR inv conf – confirmation of human OPRM1-OPRD1 heterodimerization inverse agonists; shares compounds with MOR-DOR inv ag-1; cells expressing OPRM1/OPRD1 heterodimer, luminescence; inhibition, % at 9.3 µM; 20% of 580 active; AID 504900; in the data active = inhibition above about 32%
HTR5A inv count – inverse agonist of human HTR5A in OPRM1-OPRD1 counter-screen | HTR5A-expressing cells, luminescence, inverse agonism | shares compounds with MOR-DOR inv ag-1 | inhibition, % at 9.3 µM | AID 504914 | 580 tested, under 10 active
MOR-DOR inv ag-2 – counter-screen for HTR5A inverse agonists: OPRM1-OPRD1 heterodimerization inverse agonism. shares compounds with HTR5A inv ctr. U2OS counter-screen cells, complementation luminescence. inhibition, % at 9.3 µM. 190 tested, under 10 active. AID 504912
HTR5A inv confrm – confirmation of human HTR5A inverse agonists; HTR5A-expressing cells, inverse agonism, luminescence; 190 tested, under 10 active; inhibition, % at 9.3 µM; shares compounds with HTR5A inv ctr
MOR-DOR ag-2 – promotes OPRM1-OPRD1 heterodimerization in HTR5A counter-screen. shares compounds with HTR5A ag. U2OS counter-screen cells, complementation luminescence, 3 h. activation, % at 9.3 µM. 13% of 800 active. AID 504913; in the data active = activation above about 18%
HTR5A ag conf – confirmation of human HTR5A agonists; shares compounds with HTR5A ag; 17% of 800 active; activation, % at 9.3 µM; HTR5A agonist cell assay, luminescence; in the data active = activation above about 17%
Hits are given with their value; i = inactive. This is a sample that favours compounds with a hit; in the whole collection about 1.1% have one here. Unless noted, no rule for the calls is given here.

SMILES | MOR-DOR ag-1 | MOR-DOR inv ag-1 | HTR5A inv ctr | HTR5A ag | others
Cc1cc(C(=O)OCC(=O)Nc2ccc(F)cc2)c(C)n1C1CC1 | i | i | i | i
Clc1cc(I)cc(Cl)c1NC1=NCCN1 | i | i | i | 43.0 | MOR-DOR ag-2=i;HTR5A ag conf=i
Cc1cccc(OCC(=O)N2CCN(Cc3ccc4c(c3)OCO4)CC2)c1 | i | i | i | i
O=C(Nc1nc(-c2ccccc2)c(-c2ccccc2)s1)c1ccc(S(=O)(=O)N(CCCl)CCCl)cc1 | i | i | i | i
N[C@@H]1CC[C@@]2(O)[C@H]3Cc4ccc(O)c5c4[C@@]2(CCN3CC2CC2)C1O5 (stereo partly drawn) | i | i | i | i
CCCCC/C(=N/O)c1c(C)[nH]c2ccccc12 | i | i | i | 15.5 | MOR-DOR ag-2=i;HTR5A ag conf=i
COCCCn1c(N)c(C(=O)OCCOC)c2nc3ccccc3nc21 | i | i | i | i
CC1=Nc2cc(C(=O)N3CCC4(CC3)OCCO4)ccc2Sc2ccc(Cl)cc21 | i | i | i | i
COc1ccc2[nH]cc(CCN=C(N)N)c2c1 | i | i | i | i
COC(=O)C1=C(c2cccc(OCc3ccccc3)c2)C[C@@H]2CC[C@H]1N2C(=O)NCc1cc(C)oc1C(F)(F)F | i | i | i | i
CCCCn1c(N)c(C(=O)NCCN2CCOCC2)c2nc3ccccc3nc21 | i | i | i | i
Fc1ccccc1CNCCc1c[nH]c2ccccc12 | i | i | i | 25.1 | MOR-DOR ag-2=i;HTR5A ag conf=39.2
COC(=O)C12CCc3c(ccc4cc(OC)ccc34)C1=CC(=O)C2 (stereo not drawn) | i | i | i | i
O=c1c2ccccc2nc(/C=C/c2ccc(O)cc2)n1-c1ccccc1O | i | i | i | i
CCC(=NCCc1c[nH]c2ccccc12)c1c(O)n(-c2ccc(C)cc2)c(=O)[nH]c1=O | i | i | i | 18.6 | MOR-DOR ag-2=i;HTR5A ag conf=i
CCOc1ccc2nc(N=Nc3c(O)[nH]c(=S)[nH]c3=O)sc2c1 | i | 32.2 | i | i | MOR-DOR inv conf=i;HTR5A inv count=i
COc1nc2ccccc2nc1N1CCN(C)CC1 | i | i | i | 20.3 | MOR-DOR ag-2=i;HTR5A ag conf=i
CCOC(=O)C1(c2ccccc2)CCN(CC(=O)c2ccc(NC(C)=O)cc2)CC1 | i | i | i | i
CC[C@@H](CO)NC(=O)[C@@H]1C=C2c3cccc4c3c(cn4C)C[C@H]2N(C)C1 | i | i | i | 81.1 | MOR-DOR ag-2=i;HTR5A ag conf=77.6
CC1CCC/C=C/C2CC(O)CC2C(O)/C=C/C(=O)O1 (stereo not drawn) | i | 38.2 | i | i | MOR-DOR inv conf=i;HTR5A inv count=i
COC(=O)C1=C(c2ccc(OC)c(OC)c2)C[C@@H]2CC[C@H]1N2C(=O)N1CCCCC1 | i | i | i | i
Cc1cc(O)c2c3c(c(=O)oc2c1)CCC(C)C3 (stereo not drawn) | i | i | i | i
C[C@H]1CCC/C=C/C2C[C@H](O)CC2[C@H](O)/C=C/C(=O)O1 (stereo partly drawn) | i | 38.5 | i | i | MOR-DOR inv conf=i;HTR5A inv count=i
CC[C@@H](CO)NC(=O)[C@@H]1C=C2c3cccc4[nH]cc(c34)C[C@H]2N(C)C1 | i | i | i | 91.1 | MOR-DOR ag-2=i;HTR5A ag conf=84.3
CN1C[C@H](CO)C=C2c3cccc4[nH]cc(c34)C[C@H]21 | i | i | i | 59.7 | MOR-DOR ag-2=i;HTR5A ag conf=i
O=c1ccc2cc3ccoc3c(O)c2o1 | i | i | i | i
N#Cc1c(Br)n(C2OC(CO)C(O)C2O)c2ncnc(N)c12 (stereo not drawn) | i | i | i | 80.8 | MOR-DOR ag-2=32.3;HTR5A ag conf=24.1
